# Inconclusive results are not listed. Calls of active or inactive are those of the source. How the source made its calls, unless noted: active means hit-call score of the fitted dose curve at least 0.9, where 1 is the maximum; inconclusive means response in the unintended direction; inactive means score below 0.9.
# Experiments:
# [1] = molecular target: Bile acid receptor (Homo sapiens) (UniProt Q96RI1); experiment: ATG_IR1_CIS: Attagene CIS-FACTORIAL HepG2 Assay for human Nuclear Receptor Subfamily 1 Group H Member 4 (NR1H4), IR1 submotif (AID 2282946; active means hit-call score of the fitted dose curve at least 0.9, where 1 is the maximum; inactive means score below 0.9); details: IR1 reporter transcription, actives raise or lower the signal
# Bile acid receptor (Homo sapiens), sequence (Q96RI1 whole entry, looked up): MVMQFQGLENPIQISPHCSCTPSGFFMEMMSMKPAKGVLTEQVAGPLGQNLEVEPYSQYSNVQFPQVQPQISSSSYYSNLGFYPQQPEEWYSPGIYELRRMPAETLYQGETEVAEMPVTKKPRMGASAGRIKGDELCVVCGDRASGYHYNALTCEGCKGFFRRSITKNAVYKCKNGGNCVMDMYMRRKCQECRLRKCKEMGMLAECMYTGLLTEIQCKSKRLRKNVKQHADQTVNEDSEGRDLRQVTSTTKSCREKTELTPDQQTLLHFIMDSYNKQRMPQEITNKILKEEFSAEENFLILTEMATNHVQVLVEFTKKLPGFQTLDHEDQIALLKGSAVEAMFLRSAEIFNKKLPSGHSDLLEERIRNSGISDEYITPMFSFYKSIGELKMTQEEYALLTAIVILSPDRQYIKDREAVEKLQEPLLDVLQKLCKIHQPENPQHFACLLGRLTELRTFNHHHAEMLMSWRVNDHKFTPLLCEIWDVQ
# Outline: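 Transient MRTU transfection, HepG2; 24 h dosing; RNA → RT-PCR → 6-FAM primer extension → HpaI digest → capillary electrophoresis fluorescence. Gain/loss of signal fitted relative to DMSO.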
# [2] = molecular target: Nuclear receptor subfamily 1 group I member 3 (Homo sapiens) (UniProt Q14994); experiment: ATG_CAR_TRANS: Attagene TRANS-FACTORIAL HepG2 Assay for human Constitutive Androstane Receptor (CAR) (AID 2282969); details: HepG2 Attagene TRANS-FACTORIAL CAR reporter;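 further: activators raise reporter mRNA above DMSO so AC50 marks induction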
# Outline: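 HepG2 cells transiently transfected with multiplexed GAL4-UAS reporter units expressing chimeric NR-Gal4 proteins; compound exposure 24 h. Reporter mRNA measured by RT-PCR, 6-FAM labelling, HpaI digestion and capillary electrophoresis; gain-of-signal fitted against DMSO baseline.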
# [3] = ATG_M_19_TRANS: Attagene TRANS-FACTORIAL HepG2 Assay for M19 Transcription Factor (Internal Marker) (AID 2282974); details: HepG2 Attagene TRANS-FACTORIAL M19 internal marker reporter
# Outline: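 Fluorescence of 6-FAM-labelled reporter cDNA fragments, separated by capillary electrophoresis, served as the readout. These derived from HepG2 cells carrying transfected GAL4-UAS reporter units after 24 h dosing, with DMSO as negative control.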
# [4] = ATG_GAL4_TRANS: Attagene TRANS-FACTORIAL HepG2 Assay for GAL4 (Internal Marker) (AID 2282976); details: HepG2 Attagene TRANS GAL4 internal marker reporter
# Outline: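 In transfected human HepG2 liver cells dosed 24 h, GAL4 reporter mRNA serves as a baseline marker. Detection by RT-PCR with fluorescent capillary electrophoresis, activity fitted upward relative to DMSO.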
# [5] = molecular target: Oxysterols receptor LXR-alpha (Homo sapiens) (UniProt Q13133); experiment: ATG_LXRa_TRANS: Attagene TRANS-FACTORIAL HepG2 Assay for human Liver X Receptor alpha (LXRa) (AID 2282980); details: HepG2 Attagene TRANS reporter, LXRa transactivation
# Oxysterols receptor LXR-alpha (Homo sapiens), sequence (Q13133 whole entry, looked up, the tested form may be a part): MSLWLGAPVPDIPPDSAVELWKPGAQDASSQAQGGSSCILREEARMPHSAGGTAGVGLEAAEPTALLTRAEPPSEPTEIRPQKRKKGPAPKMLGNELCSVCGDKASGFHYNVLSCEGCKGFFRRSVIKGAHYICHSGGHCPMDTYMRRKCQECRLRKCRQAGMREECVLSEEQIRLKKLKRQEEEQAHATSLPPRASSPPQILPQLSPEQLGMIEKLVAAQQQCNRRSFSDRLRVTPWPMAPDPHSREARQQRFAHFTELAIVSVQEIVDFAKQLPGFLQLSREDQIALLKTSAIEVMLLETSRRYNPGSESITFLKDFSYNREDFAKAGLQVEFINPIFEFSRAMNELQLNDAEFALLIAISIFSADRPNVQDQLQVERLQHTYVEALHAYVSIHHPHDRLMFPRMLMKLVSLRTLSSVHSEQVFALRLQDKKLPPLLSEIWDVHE
# Outline: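 Chemical-induced reporter mRNA measured by RT-PCR with fluorescent labelling and capillary electrophoresis after 24 h dosing of transiently transfected HepG2 cells expressing exogenous NR-Gal4 chimeras; increases scored against DMSO baseline.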
# [6] = molecular target: Oxysterols receptor LXR-beta (Homo sapiens) (UniProt P55055); experiment: ATG_LXRb_TRANS: Attagene TRANS-FACTORIAL HepG2 Assay for human Liver X Receptor beta (LXRb) (AID 2282981); details: HepG2 Attagene TRANS GAL4-LXRb reporter, mRNA
# Oxysterols receptor LXR-beta (Homo sapiens), sequence (P55055 whole entry, looked up, the tested form may be a part): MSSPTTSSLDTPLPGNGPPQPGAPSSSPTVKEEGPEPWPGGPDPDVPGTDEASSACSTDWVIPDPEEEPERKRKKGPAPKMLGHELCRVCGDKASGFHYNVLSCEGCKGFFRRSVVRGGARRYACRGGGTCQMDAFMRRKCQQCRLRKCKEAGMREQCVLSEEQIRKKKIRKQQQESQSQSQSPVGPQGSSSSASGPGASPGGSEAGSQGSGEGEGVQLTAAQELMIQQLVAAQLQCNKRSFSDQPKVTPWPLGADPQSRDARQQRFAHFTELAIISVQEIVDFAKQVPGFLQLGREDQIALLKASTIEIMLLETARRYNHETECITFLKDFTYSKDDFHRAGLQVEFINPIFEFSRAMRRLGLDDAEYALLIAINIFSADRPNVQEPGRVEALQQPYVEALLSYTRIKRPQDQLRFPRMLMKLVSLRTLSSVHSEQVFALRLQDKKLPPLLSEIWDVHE
# Outline: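 HepG2 cells transiently transfected with multiple reporter transcription units carrying chimeric NR-Gal4 proteins acting on GAL4-UAS reporters; compound exposure 24 h. Reporter mRNA quantified by RT-PCR, 6-FAM labelling, HpaI digestion and capillary electrophoresis; gain of signal versus DMSO.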
# [7] = molecular target: Nuclear receptor subfamily 4 group A member 2 (Homo sapiens) (UniProt P43354); experiment: ATG_NURR1_TRANS: Attagene TRANS-FACTORIAL HepG2 Assay for human Nuclear Receptor Related Protein 1 (NURR1) (AID 2282985); details: HepG2 Attagene TRANS reporter, mRNA readout
# Nuclear receptor subfamily 4 group A member 2 (Homo sapiens), sequence (P43354 whole entry, looked up, the tested form may be a part): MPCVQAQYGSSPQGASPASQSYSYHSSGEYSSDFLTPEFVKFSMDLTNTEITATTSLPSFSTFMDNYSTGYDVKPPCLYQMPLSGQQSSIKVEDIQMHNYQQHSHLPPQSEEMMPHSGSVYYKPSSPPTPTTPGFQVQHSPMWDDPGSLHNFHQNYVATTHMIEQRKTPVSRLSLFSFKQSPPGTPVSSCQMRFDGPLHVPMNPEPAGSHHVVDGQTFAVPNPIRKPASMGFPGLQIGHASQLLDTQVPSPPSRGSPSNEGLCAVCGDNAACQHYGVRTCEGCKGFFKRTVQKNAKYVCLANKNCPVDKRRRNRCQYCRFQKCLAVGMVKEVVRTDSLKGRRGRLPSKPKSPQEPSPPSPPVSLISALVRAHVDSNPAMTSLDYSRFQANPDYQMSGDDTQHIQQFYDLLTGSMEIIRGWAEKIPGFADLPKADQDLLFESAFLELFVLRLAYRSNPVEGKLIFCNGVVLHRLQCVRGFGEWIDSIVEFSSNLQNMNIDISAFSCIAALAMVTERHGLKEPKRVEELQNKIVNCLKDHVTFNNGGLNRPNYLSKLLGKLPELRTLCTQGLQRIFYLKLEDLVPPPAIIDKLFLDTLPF
# Outline: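 HepG2 cells transiently transfected with GAL4-UAS reporter units and chimeric NR-Gal4 constructs; chemical exposure 24 h. Reporter mRNA quantified by RT-PCR, fluorescent labelling and capillary electrophoresis; gain of signal fitted relative to DMSO baseline.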
# [8] = molecular target: human Peroxisome Proliferator-activated Receptor alpha (PPARa), PPARA (gene 5465) (UniProt Q07869); experiment: ATG_PPARa_TRANS: Attagene TRANS-FACTORIAL HepG2 Assay for human Peroxisome Proliferator-activated Receptor alpha (PPARa) (AID 2283001)
# human Peroxisome Proliferator-activated Receptor alpha (PPARa), PPARA (gene 5465), sequence (Q07869 whole entry, looked up, the tested form may be a part): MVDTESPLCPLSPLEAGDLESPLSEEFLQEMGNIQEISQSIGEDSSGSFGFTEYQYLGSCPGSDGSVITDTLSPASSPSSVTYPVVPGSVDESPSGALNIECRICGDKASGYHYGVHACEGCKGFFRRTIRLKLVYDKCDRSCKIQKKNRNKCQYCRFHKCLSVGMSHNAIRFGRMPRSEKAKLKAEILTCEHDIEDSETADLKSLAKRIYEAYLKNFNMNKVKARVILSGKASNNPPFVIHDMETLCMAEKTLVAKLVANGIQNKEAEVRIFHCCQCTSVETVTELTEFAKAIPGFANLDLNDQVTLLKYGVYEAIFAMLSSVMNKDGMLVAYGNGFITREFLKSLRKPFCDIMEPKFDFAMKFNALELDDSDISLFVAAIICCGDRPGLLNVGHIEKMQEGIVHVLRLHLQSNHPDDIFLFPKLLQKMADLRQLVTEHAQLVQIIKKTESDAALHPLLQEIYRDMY
# Outline: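 HepG2 cells transiently transfected with multiplexed GAL4-UAS reporter units and chimeric NR-Gal4 constructs were dosed for 24 h. Reporter mRNA was measured by RT-PCR with fluorescent labelling and capillary electrophoresis; gain of signal fitted against DMSO.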
# [9] = molecular target: human Peroxisome Proliferator-activated Receptor delta (PPARd), PPARD (gene 5467) (UniProt Q03181); experiment: ATG_PPARd_TRANS: Attagene TRANS-FACTORIAL HepG2 Assay for human Peroxisome Proliferator-activated Receptor delta (PPARd) (AID 2283002)
# human Peroxisome Proliferator-activated Receptor delta (PPARd), PPARD (gene 5467), sequence (Q03181 whole entry, looked up, the tested form may be a part): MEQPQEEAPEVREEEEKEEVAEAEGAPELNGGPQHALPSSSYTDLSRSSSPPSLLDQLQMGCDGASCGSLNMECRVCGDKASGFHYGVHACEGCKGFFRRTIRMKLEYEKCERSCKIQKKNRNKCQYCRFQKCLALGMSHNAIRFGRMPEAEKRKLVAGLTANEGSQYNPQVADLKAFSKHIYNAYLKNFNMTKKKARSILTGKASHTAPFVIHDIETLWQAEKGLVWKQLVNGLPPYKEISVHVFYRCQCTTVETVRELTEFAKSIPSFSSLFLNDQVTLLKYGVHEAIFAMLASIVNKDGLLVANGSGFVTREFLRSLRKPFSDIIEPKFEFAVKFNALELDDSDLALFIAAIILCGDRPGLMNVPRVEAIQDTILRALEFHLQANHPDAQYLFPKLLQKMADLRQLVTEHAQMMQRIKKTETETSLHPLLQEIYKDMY
# Outline: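 Multiplexed trans-activation format: HepG2 liver cells expressing exogenous NR-Gal4 chimeras and GAL4-UAS reporters were exposed for 24 h. Reporter mRNA was detected by RT-PCR with capillary electrophoresis fluorescence; activity fitted as gain of signal relative to DMSO.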
# [10] = molecular target: Peroxisome proliferator-activated receptor gamma (Homo sapiens) (UniProt P37231); experiment: OT_PPARg_PPARgSRC1_0480: Odyssey Thera (OT) 8-hour Protein-Complementation Assay for Peroxisome Proliferator-activated Receptor Gamma / SRC-1 Co-activator (AID 2283387);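 further: nuclear to cytoplasmic split Venus YFP fluorescence ratio reporting PPARg SRC-1 interaction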
# Peroxisome proliferator-activated receptor gamma (Homo sapiens), sequence (P37231 whole entry, looked up, the tested form may be a part): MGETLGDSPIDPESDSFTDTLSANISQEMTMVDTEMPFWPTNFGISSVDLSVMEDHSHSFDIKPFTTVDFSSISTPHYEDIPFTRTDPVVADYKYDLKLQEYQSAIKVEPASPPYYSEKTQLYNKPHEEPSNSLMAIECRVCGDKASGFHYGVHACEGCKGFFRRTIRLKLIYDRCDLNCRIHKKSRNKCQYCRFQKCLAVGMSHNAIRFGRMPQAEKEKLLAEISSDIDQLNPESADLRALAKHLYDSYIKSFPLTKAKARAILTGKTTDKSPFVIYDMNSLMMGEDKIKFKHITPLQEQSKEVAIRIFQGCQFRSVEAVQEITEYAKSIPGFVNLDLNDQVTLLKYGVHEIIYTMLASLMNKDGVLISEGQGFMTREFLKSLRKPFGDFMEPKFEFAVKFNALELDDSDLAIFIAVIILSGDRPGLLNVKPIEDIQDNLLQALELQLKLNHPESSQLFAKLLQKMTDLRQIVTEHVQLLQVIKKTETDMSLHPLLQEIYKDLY
# Outline: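 Split-YFP (IFP1/IFP2) PPARg/SRC-1 reporter, HEK293T, 37 °C, 5% CO2; 8 h compound; formaldehyde fix + Draq5; high-content imaging, N/C ratio, ≥350 cells/image, positive direction vs DMSO.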
# [11] = molecular target: Peroxisome proliferator-activated receptor gamma (Homo sapiens) (UniProt P37231); experiment: OT_PPARg_PPARgSRC1_1440: Odyssey Thera (OT) 24-hour Protein-Complementation Assay for Peroxisome Proliferator-activated Receptor Gamma/ SRC-1 Co-activator (AID 2283388);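 further: nuclear to cytoplasmic ratio of reconstituted Venus YFP fluorescence in fixed imaged cells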
# Outline: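 Readout is the 488 nm N/C fluorescence ratio from fixed, Draq5-stained HEK293T cells after 24 h compound exposure. Cells carried transiently transfected PPARg and SRC-1 fused to Venus fragments, transfected 48 h before treatment.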
# [12] = TOX21_p53_BLA_p2_viability: Viability Assessment in the Tox21 HCT-116 p53 Agonism Beta-lactamase Assay, Phase 2 (AID 2283591);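 further: compound exposure lasted 16 h at 37 °C; actives lower the ATP signal meaning cytotoxicity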
# Outline: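 HCT-116 p53-bla cells (4000/well) rested 5 h at 37C, then received compounds in DMSO (217-fold dilution) for 16 h at 37C, 5% CO2. After the CCF4 read, CellTiter-Glo was added; ATP luminescence was read after 30 min at room temperature.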
# [13] = molecular target: Cellular tumor antigen p53 (Homo sapiens) (UniProt P04637); experiment: TOX21_p53_BLA_p2_ratio: Tox21 HCT-116 p53 Agonism Beta-lactamase Assay, Ratio, Phase 2 (AID 2283592)
# Cellular tumor antigen p53 (Homo sapiens), sequence (P04637 whole entry, looked up): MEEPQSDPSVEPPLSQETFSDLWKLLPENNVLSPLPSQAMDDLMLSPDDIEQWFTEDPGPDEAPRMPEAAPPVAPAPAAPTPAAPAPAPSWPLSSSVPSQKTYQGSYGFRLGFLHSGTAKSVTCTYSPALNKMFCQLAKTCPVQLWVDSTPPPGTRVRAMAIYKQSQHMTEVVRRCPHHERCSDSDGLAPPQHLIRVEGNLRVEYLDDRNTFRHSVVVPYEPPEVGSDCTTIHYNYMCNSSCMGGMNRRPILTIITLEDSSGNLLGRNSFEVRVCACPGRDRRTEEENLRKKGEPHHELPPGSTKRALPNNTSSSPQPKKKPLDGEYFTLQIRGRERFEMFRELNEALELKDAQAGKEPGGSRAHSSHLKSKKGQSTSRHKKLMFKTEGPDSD
# Outline: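 Gain-of-signal p53 agonism was scored from the beta-lactamase FRET ratio (460/530 nm, 405 nm excitation) in HCT116 cells treated 16 h at 37C, 5% CO2, with DMSO serving as negative control and baseline.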
# [14] = TOX21_p53_BLA_p5_viability: Viability Assessment in the Tox21 HCT-116 p53 Agonism Beta-lactamase Assay, Phase 5 (AID 2283600)
# Outline: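 After the 460/530 nm beta-lactamase measurement, the wells received an ATP-detection luciferase reagent; signal was read 30 min later at RT. Compound treatment lasted 16 h on cells pre-incubated 5 h post-seeding.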
# [15] = ACEA_ER_AUC_viability: ACEA Biosciences xCELLigence Real-Time Cell Analysis on Estrogen Receptor Agonism for Viability (AID 2283782);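 further: continuous compound exposure with impedance area under curve over 80 h; hit means loss of impedance signal meaning reduced cell growth or viability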
# Outline: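 T-47D human breast cells in phenol red-free RPMI1640 with 10% charcoal-stripped FBS were dosed with an 8-point 1:4 dilution series from 100 uM top final concentration, in duplicate. Impedance-based growth was followed for 80 h; AUC analysed versus DMSO.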
# [16] = molecular target: human RAR-related Orphan Receptor gamma (RORg), RORC (gene 6097) (UniProt P51449); experiment: ATG_RORg_TRANS: Attagene TRANS-FACTORIAL HepG2 Assay for human RAR-related Orphan Receptor gamma (RORg) (AID 2283011)
# Outline: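 Reporter transcripts from a transfected RORg-GAL4 chimera in HepG2 cells were quantified 24 h after dosing by RT-PCR, 6-FAM labelling, HpaI digestion and capillary electrophoresis; increases over DMSO baseline were fitted.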
# [17] = molecular target: human Vitamin D Receptor (VDR), VDR (gene 7421) (UniProt P11473); experiment: ATG_VDR_TRANS: Attagene TRANS-FACTORIAL HepG2 Assay for human Vitamin D Receptor (VDR) (AID 2283022)
# human Vitamin D Receptor (VDR), VDR (gene 7421), sequence (P11473 whole entry, looked up, the tested form may be a part): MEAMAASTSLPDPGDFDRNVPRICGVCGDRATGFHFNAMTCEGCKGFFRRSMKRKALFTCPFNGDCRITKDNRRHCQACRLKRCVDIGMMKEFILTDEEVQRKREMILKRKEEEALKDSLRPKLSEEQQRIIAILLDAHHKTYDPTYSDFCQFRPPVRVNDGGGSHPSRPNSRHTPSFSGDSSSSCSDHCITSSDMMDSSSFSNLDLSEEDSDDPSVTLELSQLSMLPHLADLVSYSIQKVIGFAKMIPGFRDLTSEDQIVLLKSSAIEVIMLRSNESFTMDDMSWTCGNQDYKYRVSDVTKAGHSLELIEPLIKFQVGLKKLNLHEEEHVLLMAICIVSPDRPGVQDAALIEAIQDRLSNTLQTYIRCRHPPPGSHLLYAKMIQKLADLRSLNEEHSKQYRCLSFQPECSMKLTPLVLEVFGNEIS
# Outline: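 Transactivation by an exogenous VDR-Gal4 chimera in transiently transfected HepG2 cells was measured as reporter transcript level 24 hours after chemical treatment. RT-PCR products were analysed by capillary electrophoresis and fitted in the positive direction relative to DMSO.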
# [18] = TOX21_p53_BLA_p3_viability: Viability Assessment in the Tox21 HCT-116 p53 Agonism Beta-lactamase Assay, Phase 3 (AID 2283593);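 further: cells exposed to compound for 16 h before reading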
# Outline: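 HCT-116 cells (4000/well) rested 5 h at 37C, then got DMSO compounds by pin tool (217-fold dilution) for 16 h at 37C, 5% CO2. After the bla read, CellTiter-Glo was added and luminescence read at 30 min, room temperature.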
# [19] = TOX21_p53_BLA_p4_viability: Viability Assessment in the Tox21 HCT-116 p53 Agonism Beta-lactamase Assay, Phase 4 (AID 2283597);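 further: hits lower the luminescence signal meaning cytotoxicity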
# Outline: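 Following a 16 h exposure at 37C, the treated HCT116 wells were first read for the FRET ratio. They were then lysed with CellTiter-Glo, and ATP luminescence was recorded after 30 min at room temperature.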
# [20] = molecular target: human Thyroid Receptor alpha (THRa1), THRA (gene 7067) (UniProt P10827); experiment: ATG_THRa1_TRANS: Attagene TRANS-FACTORIAL HepG2 Assay for human Thyroid Receptor alpha (THRa1) (AID 2283014)
# human Thyroid Receptor alpha (THRa1), THRA (gene 7067), sequence (P10827 whole entry, looked up, the tested form may be a part): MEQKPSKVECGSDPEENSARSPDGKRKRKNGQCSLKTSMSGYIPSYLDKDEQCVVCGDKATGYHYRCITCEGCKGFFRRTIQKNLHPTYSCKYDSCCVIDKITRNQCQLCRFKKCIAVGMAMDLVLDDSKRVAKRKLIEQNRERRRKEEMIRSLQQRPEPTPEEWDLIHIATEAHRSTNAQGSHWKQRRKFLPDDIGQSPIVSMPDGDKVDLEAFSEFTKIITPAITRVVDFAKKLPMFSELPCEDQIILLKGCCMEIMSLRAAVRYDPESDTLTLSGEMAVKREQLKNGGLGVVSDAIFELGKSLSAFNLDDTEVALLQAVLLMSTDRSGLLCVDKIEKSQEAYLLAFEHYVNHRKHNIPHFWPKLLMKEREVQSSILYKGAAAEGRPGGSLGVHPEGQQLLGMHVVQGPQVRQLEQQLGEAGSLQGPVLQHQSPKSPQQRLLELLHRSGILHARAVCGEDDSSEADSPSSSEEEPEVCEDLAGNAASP
# Outline: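 Transcripts from GAL4-UAS-driven reporters, measured after 24 h compound exposure by RT-PCR plus capillary electrophoresis of 6-FAM-labeled fragments, were fitted for gain of signal relative to DMSO. Cells: transiently transfected HepG2 expressing NR-Gal4 chimeras.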
smiles,measurement,setting,value
COc1cc(OC)nc(Oc2cccc(Oc3nc(OC)cc(OC)n3)c2C(=O)O)n1,outcome,[1],inactive
same,outcome,[2],inactive
same,outcome,[3],inactive
same,outcome,[4],inactive
same,outcome,[5],inactive
same,outcome,[6],inactive
same,outcome,[7],inactive
same,outcome,[8],inactive
same,outcome,[9],inactive
same,outcome,[10],inactive
same,outcome,[11],inactive
same,outcome,[12],inactive
same,outcome,[13],inactive
same,outcome,[14],inactive
same,outcome,[15],inactive
Nc1ccc([N+](=O)[O-])cc1N,outcome,[4],inactive
same,outcome,[5],inactive
same,outcome,[6],inactive
same,outcome,[7],inactive
same,outcome,[9],inactive
same,outcome,[16],inactive
same,outcome,[17],inactive
same,outcome,[13],inactive
same,outcome,[18],inactive
same,outcome,[19],inactive
same,outcome,[14],inactive
same,AC50,[15],50 µM (active)
BrCBr,outcome,[3],inactive
same,outcome,[4],inactive
same,outcome,[5],inactive
same,outcome,[6],inactive
same,outcome,[7],inactive
same,outcome,[9],inactive
same,outcome,[16],inactive
same,outcome,[20],inactive
same,outcome,[12],inactive
same,outcome,[13],inactive
same,outcome,[18],inactive
same,outcome,[19],inactive
same,outcome,[14],inactive
N#CCCCCC#N,outcome,[1],inactive
same,outcome,[6],inactive
same,outcome,[16],inactive
same,outcome,[20],inactive
same,outcome,[10],inactive
same,outcome,[11],inactive
same,outcome,[12],inactive
same,outcome,[13],inactive
same,outcome,[19],inactive
same,outcome,[14],inactive
CN(C)N,outcome,[4],inactive
same,outcome,[6],inactive
same,outcome,[8],inactive
same,outcome,[17],inactive
same,outcome,[10],inactive
same,outcome,[11],inactive
same,outcome,[18],inactive
same,outcome,[19],inactive
same,outcome,[15],inactive
COc1ncc(F)c2nc(S(=O)(=O)Nc3c(F)cccc3F)nn12,outcome,[3],inactive
same,outcome,[4],inactive
same,outcome,[5],inactive
same,outcome,[7],inactive
CC(C)(O)C#N,outcome,[1],inactive
same,outcome,[2],inactive
same,outcome,[5],inactive
same,outcome,[7],inactive
same,outcome,[8],inactive
same,outcome,[17],inactive
same,outcome,[10],inactive
same,outcome,[11],inactive
same,outcome,[12],inactive
same,outcome,[13],inactive
same,outcome,[18],inactive
same,outcome,[19],inactive
same,outcome,[14],inactive
same,outcome,[15],inactive
CCOP(O)OCC,outcome,[7],inactive
same,outcome,[9],inactive
same,outcome,[20],inactive
same,outcome,[17],inactive
same,outcome,[10],inactive
same,outcome,[11],inactive
COc1ccc(CO)cc1,outcome,[1],inactive
same,outcome,[3],inactive
same,outcome,[4],inactive
same,outcome,[6],inactive
same,outcome,[8],inactive
same,outcome,[9],inactive
same,outcome,[16],inactive
same,outcome,[20],inactive
same,outcome,[12],inactive
same,outcome,[14],inactive
CCC(=O)c1ccc(Cl)cc1,outcome,[2],inactive
same,outcome,[4],inactive
same,outcome,[5],inactive
same,outcome,[6],inactive
same,outcome,[7],inactive
same,outcome,[9],inactive
same,outcome,[16],inactive
same,outcome,[20],inactive
same,outcome,[17],inactive
same,outcome,[10],inactive
same,outcome,[11],inactive
same,outcome,[15],inactive
O=[N+]([O-])O.O=[N+]([O-])O.[Cd],outcome,[3],inactive
same,outcome,[4],inactive
same,outcome,[6],inactive
same,outcome,[7],inactive
same,AC50,[12],59.2 µM (active)
same,outcome,[18],inactive
same,outcome,[19],inactive
same,outcome,[14],inactive
C#CC1(O)CCCCC1,outcome,[4],inactive
same,outcome,[7],inactive
same,outcome,[16],inactive
same,outcome,[13],inactive
same,outcome,[19],inactive
same,AC50,[15],61.7 µM (active)
